Results taken from ChEMBL document CHEMBL3988442, “University of Dundee, Small-Polar-MMV Screening Library” (2021).
For some of these results: Potency and affinity values are given separately.

Legend:
Design in all cases: scale not given: direction of the effect not stated beside the values
[1] = target: Protein translocase subunit SecA (Escherichia coli (strain K12)) (UniProt P10408); assay: Assay to Identify E. coli SecA ATPase Inhibitors; type: functional; conditions: 30 µM
[2] = target: T1, Ubiquitin-activating enzyme e1, putative (Leishmania donovani (strain BPK282A1)) (UniProt E9BSI1); assay: Leishmania donovani Ubiquitin Activating Enzyme (LdE1); type: functional; conditions: 30 µM
T1 sequence (whole entry): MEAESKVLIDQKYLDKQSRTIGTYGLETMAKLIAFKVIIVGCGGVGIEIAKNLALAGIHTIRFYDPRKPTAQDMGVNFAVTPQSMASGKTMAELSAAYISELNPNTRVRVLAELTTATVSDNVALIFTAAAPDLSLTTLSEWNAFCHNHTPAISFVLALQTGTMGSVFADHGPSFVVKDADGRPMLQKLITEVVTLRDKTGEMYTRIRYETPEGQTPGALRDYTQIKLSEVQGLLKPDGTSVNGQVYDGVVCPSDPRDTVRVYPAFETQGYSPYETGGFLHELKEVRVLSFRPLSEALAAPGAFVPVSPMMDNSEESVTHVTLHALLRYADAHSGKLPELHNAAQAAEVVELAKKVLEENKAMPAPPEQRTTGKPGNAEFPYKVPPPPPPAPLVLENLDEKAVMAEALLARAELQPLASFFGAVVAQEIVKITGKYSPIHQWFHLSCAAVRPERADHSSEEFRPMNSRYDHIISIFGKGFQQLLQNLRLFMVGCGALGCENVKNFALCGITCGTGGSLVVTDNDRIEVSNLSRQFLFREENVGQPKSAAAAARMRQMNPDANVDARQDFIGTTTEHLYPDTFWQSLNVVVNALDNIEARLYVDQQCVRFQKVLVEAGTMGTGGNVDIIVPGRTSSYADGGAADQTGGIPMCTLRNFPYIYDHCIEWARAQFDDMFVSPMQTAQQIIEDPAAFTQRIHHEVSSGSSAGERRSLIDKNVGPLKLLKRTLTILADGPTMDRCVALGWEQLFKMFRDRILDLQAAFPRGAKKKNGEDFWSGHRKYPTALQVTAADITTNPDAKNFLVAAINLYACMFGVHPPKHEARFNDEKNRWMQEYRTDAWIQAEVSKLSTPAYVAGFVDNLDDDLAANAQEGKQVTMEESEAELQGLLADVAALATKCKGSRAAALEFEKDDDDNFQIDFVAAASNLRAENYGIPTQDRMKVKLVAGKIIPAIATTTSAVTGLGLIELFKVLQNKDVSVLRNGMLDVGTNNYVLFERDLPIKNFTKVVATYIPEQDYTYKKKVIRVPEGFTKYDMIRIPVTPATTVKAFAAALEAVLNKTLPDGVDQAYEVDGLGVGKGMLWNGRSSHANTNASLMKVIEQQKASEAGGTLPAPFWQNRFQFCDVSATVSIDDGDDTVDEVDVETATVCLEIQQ

[3] = target: AMP-activated protein kinase, AMPK (Homo sapiens) (UniProt P54646+O43741+P54619+Q9UGJ0+Q9Y478+Q13131+Q9UGI9); assay: AMP-dependent Kinase enzyme assay. An in vitro enzyme assay that detects ADP turnover that is directly proportional to AMPK activity. This uses naive AMPK that is activated during the assay with MK-8722; type: functional; conditions: 30 µM
[4] = target: Sialic acid-binding Ig-like lectin 9 (Homo sapiens) (UniProt Q9Y336); assay: Hs-Siglec9 ALPHAscreen SOP 20170721; conditions: 10 µM
Sialic acid-binding Ig-like lectin 9 (Homo sapiens), sequence (Q9Y336 whole entry): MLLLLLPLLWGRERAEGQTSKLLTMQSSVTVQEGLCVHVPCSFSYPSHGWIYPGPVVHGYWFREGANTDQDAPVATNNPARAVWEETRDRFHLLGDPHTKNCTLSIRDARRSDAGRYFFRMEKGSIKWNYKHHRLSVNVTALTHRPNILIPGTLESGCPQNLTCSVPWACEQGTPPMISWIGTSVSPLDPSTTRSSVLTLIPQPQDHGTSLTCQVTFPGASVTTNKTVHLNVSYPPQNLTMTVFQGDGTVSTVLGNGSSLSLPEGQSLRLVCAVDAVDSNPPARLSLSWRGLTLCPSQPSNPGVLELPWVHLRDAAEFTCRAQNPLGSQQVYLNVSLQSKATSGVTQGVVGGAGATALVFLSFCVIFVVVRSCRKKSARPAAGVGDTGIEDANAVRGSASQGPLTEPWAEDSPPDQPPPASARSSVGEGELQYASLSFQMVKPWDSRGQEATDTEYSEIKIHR

Trypanosoma cruzi = assay: Trypanosoma cruzi phosphomannomutase and mannose-1-phosphate guanylyltransferase assay; type: functional; conditions: 10 µM
[5] = target: T2, Arginase-2, mitochondrial (Homo sapiens) (UniProt P78540); assay: in vitro enzyme assay to detect the production of urea directly proportional to the activity of Arginase II; type: functional; conditions: 33.3 µM; also: in the data most compounds retested in dose-response had high values
T2 sequence (whole entry): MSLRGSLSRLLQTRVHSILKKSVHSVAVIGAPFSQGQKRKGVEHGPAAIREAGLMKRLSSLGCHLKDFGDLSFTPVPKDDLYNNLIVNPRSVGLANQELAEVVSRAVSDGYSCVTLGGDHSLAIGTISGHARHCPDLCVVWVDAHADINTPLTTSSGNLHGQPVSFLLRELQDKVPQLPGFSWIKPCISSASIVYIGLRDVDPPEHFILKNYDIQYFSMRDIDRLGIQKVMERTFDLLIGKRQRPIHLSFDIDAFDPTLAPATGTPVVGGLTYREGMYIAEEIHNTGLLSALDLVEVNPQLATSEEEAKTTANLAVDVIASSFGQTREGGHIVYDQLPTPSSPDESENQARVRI

[6] = target: T3, Proteasome subunit beta (Trypanosoma cruzi) (UniProt O96673); assay: Trypanosoma cruzi proteasome chymotrypsin-like activity (TcProtChymo) assay.; also: in the data most compounds retested in dose-response had high values; type: functional; conditions: 9.37 µM
T3 sequence (whole entry): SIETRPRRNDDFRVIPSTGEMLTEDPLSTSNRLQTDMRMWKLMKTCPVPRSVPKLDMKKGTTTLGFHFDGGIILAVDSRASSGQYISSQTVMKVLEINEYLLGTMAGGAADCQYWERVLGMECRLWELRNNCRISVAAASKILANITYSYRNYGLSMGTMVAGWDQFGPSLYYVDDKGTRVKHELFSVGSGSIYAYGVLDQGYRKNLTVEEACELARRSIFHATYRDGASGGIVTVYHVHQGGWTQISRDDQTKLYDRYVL

Homo sapiens = organism: Homo sapiens; assay: To identify inhibition of the IFN signalling (Jak-Stat) pathway via expression of an eGFP reporter gene under the control of an IFN-stimulated response element (ISRE) containing MxA promoter.; type: functional; conditions: 30 µM
[7] = target: T4, Tyrosyl-tRNA synthetase, putative (Trypanosoma cruzi (strain CL Brener)) (UniProt Q4DSP6); assay: Trypanosoma cruzi tyrosyl tRNA synthetase (TcYRS) _High Tyrosine SOP; type: functional; conditions: 30 µM; also: in the data most compounds retested in dose-response had high values
T4 sequence (whole entry): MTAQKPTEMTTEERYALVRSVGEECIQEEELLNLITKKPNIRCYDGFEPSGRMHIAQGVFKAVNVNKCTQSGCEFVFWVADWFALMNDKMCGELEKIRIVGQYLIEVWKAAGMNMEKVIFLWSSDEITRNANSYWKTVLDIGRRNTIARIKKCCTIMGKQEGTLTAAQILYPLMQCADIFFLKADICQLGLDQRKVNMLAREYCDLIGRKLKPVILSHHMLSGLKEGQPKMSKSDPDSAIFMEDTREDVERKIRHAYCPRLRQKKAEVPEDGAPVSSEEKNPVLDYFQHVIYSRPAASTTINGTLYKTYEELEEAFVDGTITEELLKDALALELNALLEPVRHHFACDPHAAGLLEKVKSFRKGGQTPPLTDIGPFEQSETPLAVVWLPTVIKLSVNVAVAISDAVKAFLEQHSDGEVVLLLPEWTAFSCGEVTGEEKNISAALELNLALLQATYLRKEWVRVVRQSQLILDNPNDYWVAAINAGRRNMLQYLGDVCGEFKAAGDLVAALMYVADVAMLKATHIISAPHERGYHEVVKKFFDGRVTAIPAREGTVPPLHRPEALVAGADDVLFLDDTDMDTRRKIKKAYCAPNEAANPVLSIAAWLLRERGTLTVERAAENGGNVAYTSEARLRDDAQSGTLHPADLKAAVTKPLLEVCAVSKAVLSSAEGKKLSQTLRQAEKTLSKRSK

[8] = target: T4, Tyrosyl-tRNA synthetase, putative (Trypanosoma cruzi (strain CL Brener)); assay: Trypanosoma cruzi tyrosyl tRNA synthetase (TcYRS) SOP; type: functional; conditions: 30 µM
[9] = target: Chromo domain-containing protein 1 (Saccharomyces cerevisiae (strain ATCC 204508 / S288c) (Baker's yeast)) (UniProt P32657); assay: ScCHD-1 Enzyme Inhibition Assay; type: functional; conditions: 30 µM; also: in the data most compounds retested in dose-response had high values
Chromo domain-containing protein 1 (Saccharomyces cerevisiae (strain ATCC 204508 / S288c) (Baker's yeast)), sequence (P32657 whole entry, the tested form may be a part): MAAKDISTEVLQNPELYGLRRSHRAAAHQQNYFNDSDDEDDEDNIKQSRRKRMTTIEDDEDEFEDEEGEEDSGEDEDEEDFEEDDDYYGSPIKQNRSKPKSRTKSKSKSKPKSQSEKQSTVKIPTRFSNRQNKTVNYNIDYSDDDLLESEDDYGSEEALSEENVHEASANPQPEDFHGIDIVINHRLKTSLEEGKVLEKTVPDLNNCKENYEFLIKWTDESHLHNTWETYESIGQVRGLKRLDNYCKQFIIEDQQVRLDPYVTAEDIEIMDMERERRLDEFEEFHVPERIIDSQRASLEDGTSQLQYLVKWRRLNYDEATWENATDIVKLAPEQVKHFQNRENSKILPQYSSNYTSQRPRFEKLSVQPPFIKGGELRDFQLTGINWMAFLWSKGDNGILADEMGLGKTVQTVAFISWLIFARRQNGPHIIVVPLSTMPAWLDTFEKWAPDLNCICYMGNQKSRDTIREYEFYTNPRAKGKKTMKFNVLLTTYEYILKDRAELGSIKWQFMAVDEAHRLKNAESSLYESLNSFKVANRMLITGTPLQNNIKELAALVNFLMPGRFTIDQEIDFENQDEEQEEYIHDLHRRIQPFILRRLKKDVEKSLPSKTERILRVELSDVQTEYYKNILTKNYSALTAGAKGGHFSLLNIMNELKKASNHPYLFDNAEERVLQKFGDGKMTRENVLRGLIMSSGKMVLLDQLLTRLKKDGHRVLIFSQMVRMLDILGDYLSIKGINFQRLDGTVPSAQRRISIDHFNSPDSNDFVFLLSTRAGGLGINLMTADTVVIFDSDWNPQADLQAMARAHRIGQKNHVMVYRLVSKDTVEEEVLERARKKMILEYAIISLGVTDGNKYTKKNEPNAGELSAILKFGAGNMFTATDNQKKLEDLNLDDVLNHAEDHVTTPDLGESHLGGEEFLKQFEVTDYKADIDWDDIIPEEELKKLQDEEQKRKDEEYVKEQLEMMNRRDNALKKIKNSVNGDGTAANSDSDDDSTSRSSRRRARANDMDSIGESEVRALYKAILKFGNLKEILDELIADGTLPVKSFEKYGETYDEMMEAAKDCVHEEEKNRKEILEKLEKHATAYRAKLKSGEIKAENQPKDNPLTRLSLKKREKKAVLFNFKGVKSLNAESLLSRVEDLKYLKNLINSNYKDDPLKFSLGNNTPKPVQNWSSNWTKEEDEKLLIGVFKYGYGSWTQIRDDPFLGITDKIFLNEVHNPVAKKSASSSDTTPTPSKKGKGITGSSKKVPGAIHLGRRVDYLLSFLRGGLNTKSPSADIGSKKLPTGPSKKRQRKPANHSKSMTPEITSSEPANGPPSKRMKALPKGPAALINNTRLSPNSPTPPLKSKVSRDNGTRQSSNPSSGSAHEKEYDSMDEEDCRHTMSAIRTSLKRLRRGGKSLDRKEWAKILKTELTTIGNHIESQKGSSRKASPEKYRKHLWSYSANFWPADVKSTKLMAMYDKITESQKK

Protein translocase subunit SecA (Escherichia coli (strain K12)), sequence (P10408 whole entry): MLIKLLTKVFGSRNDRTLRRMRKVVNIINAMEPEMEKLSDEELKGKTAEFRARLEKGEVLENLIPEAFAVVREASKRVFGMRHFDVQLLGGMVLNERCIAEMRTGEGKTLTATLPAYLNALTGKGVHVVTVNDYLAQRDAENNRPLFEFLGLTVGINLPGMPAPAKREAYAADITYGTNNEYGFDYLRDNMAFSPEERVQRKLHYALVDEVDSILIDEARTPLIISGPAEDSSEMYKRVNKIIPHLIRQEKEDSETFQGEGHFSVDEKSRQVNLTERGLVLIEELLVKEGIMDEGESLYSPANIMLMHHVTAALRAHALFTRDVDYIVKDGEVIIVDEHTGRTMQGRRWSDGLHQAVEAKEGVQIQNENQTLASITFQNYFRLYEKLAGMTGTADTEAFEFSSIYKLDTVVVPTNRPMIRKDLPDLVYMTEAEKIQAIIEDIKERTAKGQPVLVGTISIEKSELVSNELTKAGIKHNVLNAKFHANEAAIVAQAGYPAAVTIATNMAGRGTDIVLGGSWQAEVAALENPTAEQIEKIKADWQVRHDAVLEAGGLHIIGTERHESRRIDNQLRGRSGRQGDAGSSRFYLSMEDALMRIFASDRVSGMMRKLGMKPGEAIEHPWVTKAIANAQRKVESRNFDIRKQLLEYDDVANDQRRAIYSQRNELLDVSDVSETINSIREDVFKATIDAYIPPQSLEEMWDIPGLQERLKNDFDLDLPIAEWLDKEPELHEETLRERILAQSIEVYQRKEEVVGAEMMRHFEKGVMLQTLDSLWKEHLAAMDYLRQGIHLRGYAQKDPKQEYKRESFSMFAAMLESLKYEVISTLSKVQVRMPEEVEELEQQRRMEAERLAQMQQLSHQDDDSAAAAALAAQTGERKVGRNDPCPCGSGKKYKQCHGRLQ

CNS(=O)(=O)c1ccc(C(=O)NC2CCOc3ccccc32)o1 (stereo not drawn)
Percent Effect [1]: -5.29% | Percent Effect [2]: 18.4% | Percent Effect [3]: 0.291% | Percent Effect [4]: 1.37% | Percent Effect (Trypanosoma cruzi): 0.682% | Percent Effect [5]: -3.55% | Percent Effect [6]: 11.8% | Percent Effect (Homo sapiens): 17.5% | Percent Effect [7]: 2.13% | Percent Effect [8]: 18.2% | Percent Effect [9]: -7.69%

O=C(CCC1CCCC1)NCCn1nc(C2CCNC2)c2cccnc21 (stereo not drawn)
Percent Effect [1]: -0.0662% | Percent Effect [2]: 0% | Percent Effect [3]: 8.6% | Percent Effect [4]: 2.58% | Percent Effect (Trypanosoma cruzi): 4.53% | Percent Effect [5]: -0.699% | Percent Effect [6]: 3.26% | Percent Effect (Homo sapiens): -34.5% | Percent Effect [7]: 3.19% | Percent Effect [8]: 6.41% | Percent Effect [9]: -1.12%

CCn1ccnc1CN(C)C1CCCN(CCc2ccccc2)C1 (stereo not drawn)
Percent Effect [1]: -7.05% | Percent Effect [2]: 0% | Percent Effect [3]: 0.137% | Percent Effect [4]: 4.16% | Percent Effect (Trypanosoma cruzi): -3.64% | Percent Effect [5]: 4.14% | Percent Effect [6]: 0.832% | Percent Effect (Homo sapiens): -8.38% | Percent Effect [7]: 5.38% | Percent Effect [8]: 3.7% | Percent Effect [9]: 2.42%

O=C(NCC1CC1)Nc1cccc(N2CCN(CC3CC3)CC2)c1
Percent Effect [1]: -6.91% | Percent Effect [2]: 13.5% | Percent Effect [3]: -7.28% | Percent Effect [4]: 31.9% | Percent Effect (Trypanosoma cruzi): 5.38% | Percent Effect [5]: 1.24% | Percent Effect [6]: 6.78% | Percent Effect (Homo sapiens): -5.11% | Percent Effect [7]: 3.23% | Percent Effect [8]: 16.1% | Percent Effect [9]: -13.1%

CCN(Cc1ccco1)C(=O)NCc1nnc2n1CCC2
Percent Effect [1]: -1.4% | Percent Effect [2]: 10.8% | Percent Effect [3]: -2.71% | Percent Effect [4]: 1.38% | Percent Effect (Trypanosoma cruzi): -1.35% | Percent Effect [5]: 3.81% | Percent Effect [6]: 20.5% | Percent Effect (Homo sapiens): 0.671% | Percent Effect [7]: 6.88% | Percent Effect [8]: 14.6% | Percent Effect [9]: -1.97%

O=C([C@@H]1C[C@H]2[C@H](CCN2Cc2nccs2)O1)N1CCOCC1
Percent Effect [1]: -0.787% | Percent Effect [2]: 8.11% | Percent Effect [3]: 1.14% | Percent Effect [4]: -3.79% | Percent Effect (Trypanosoma cruzi): -2.15% | Percent Effect [5]: 0.833% | Percent Effect [6]: 19% | Percent Effect (Homo sapiens): 11.3% | Percent Effect [7]: 10.9% | Percent Effect [8]: 13.4% | Percent Effect [9]: 8.93%

COc1ccc(C(=O)N(C)Cc2cccc(C#N)c2)c(OC)c1OC
Percent Effect [1]: -2.52% | Percent Effect [2]: 8.11% | Percent Effect [3]: -1.05% | Percent Effect [4]: 10.9% | Percent Effect (Trypanosoma cruzi): 1.95% | Percent Effect [5]: -2.08% | Percent Effect [6]: 14.3% | Percent Effect (Homo sapiens): 1.4% | Percent Effect [7]: 2.97% | Percent Effect [8]: 3.66% | Percent Effect [9]: -2.24%

COc1cccc(CN2CCCC2c2c(C)nn(C)c2C)c1 (stereo not drawn)
Percent Effect [1]: -1.8% | Percent Effect [2]: -2.53% | Percent Effect [3]: -4.49% | Percent Effect [4]: 11.6% | Percent Effect (Trypanosoma cruzi): 0.661% | Percent Effect [5]: 0.38% | Percent Effect [6]: -1.72% | Percent Effect (Homo sapiens): -9.36% | Percent Effect [7]: 5.42% | Percent Effect [8]: -1.27% | Percent Effect [9]: -3.67%
